Screens deposited in PubChem by National Center for Advancing Translational Sciences (NCATS).
KB-V1 MDR tox – qHTS assay for MDR1-selective chemotherapeutics: Primary screen using the drug-selected MDR subline cells KB-V1; KB-V1 MDR cells viability, CellTiter-Glo, 72 h; Potency, µM (titrated, usually from 46.1 µM), most hits filed as cytotoxic; 3.4% of 400,000 active; AID 1347076, 2019; also: % is scaled to controls: 0 for no effect and ±100 for the full control effect; nearly all actives have a fitted effect of over 60% in size
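In this primary screen, KB-V1 cells overexpressing P-gp are incubated with library compounds (lowest to highest concentration) for 72 h at 37 degrees C before a luminescent ATP viability read.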
KB-3-1 tox – qHTS assay for MDR1-selective chemotherapeutics: Primary screen using the parental adenocarcinoma cell KB-3-1; KB-3-1 viability, CellTiter-Glo ATP luminescence, 72 h; Potency, µM (titrated, usually from 46.1 µM), most hits filed as cytotoxic; 1.4% of 400,000 active; also: % is scaled to controls: 0 for no effect and ±100 for the full control effect; nearly all actives have a fitted effect of over 60% in size
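Viability of parental KB-3-1 cells, measured by CellTiter-Glo luminescence, followed a 72 h incubation at 37 °C with pinned compounds in phenol-red-free DMEM containing 10% FBS.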
HT1080-NT tox – qHTS for induction of synthetic lethality in tumor cells producing 2HG: qHTS for the HT-1080-NT fibrosarcoma cell line. Potency, µM (series often up to 46.1 µM), for the others: at the top dose activity, negative = less viability, hits mostly cytotoxic. 1.6% of 360,000 active. AID 686970, 2013. HT-1080-NT fibrosarcoma viability, CellTiter-Glo ATP luminescence, 48 h;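 also: NT is the 2HG producing partner of a matched IDH1 knockdown line; 0% = DMSO-treated cells and -100% = media-only wells without cells; nearly all actives have a fitted effect of over 55% in size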
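Luminescent CellTiter-Glo readout after 48 hours of compound exposure at 37 degrees C defined viability of HT-1080-NT cells. Activity was normalized to DMSO wells and cell-free media wells; concentration-response curves were fitted and assigned curve classes.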
ATXN2 expr inh – Primary qHTS for Inhibitors of ATXN expression; HEK-293 ATXN2-luciferase reporter, luminescence, 24 h; AID 1745845, 2022; 0.72% of 360,000 active; Potency, µM (highest dose often 57 µM), for the others: at the top dose activity change, negative = inhibition, usual class: inhibitors; also: % is scaled to controls: 0 for no effect and ±100 for the full control effect; nearly all actives have a fitted effect of over 55% in size
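ATXN2-luciferase reporter cells (luciferase flanked by upstream and downstream ATXN2 gene portions) were treated 24 h at 37 °C with compounds at up to 57 uM. SteadyGlo luminescence gave expression; GF-AFC fluorescence gave viability.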
ATXN viability – Viability Counterscreen for Primary qHTS for Inhibitors of ATXN expression; S2 cells (HEK-293 line with an ATXN2-luciferase reporter) viability, CellTiter-Fluor protease fluorescence, 24 h; 0.49% of 400,000 active; Potency, µM (top dose mostly 56.7 µM), hits mostly cytotoxic; also: nearly all actives have a fitted effect of over 40% in size
HT1080 IDH1KD tx – qHTS for induction of synthetic lethality in tumor cells producing 2HG: qHTS for the HT-1080-IDH1KD cell line | Potency, µM (doses to about 46.1 µM), for inactives: at the highest dose activity, negative = toxicity, usual class: cytotoxic | HT-1080 IDH1 knockdown viability, ATP luminescence, 48 h | 2% of 360,000 active;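 also: 0% = DMSO wells and -100% = cell-free medium wells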
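Using the IDH1-knockdown HT-1080 line run in the same batch and compound series as the NT line, viability after 48 h at 37 °C was determined by CellTiter-Glo luminescence and expressed as % activity.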
An asterisk follows results filed as active; i = inactive; ? = inconclusive; nt = not tested or not shown; [ ] = another dose, or the depositor's remark. Most compounds without a hit are left out; they make up all but 6.2% or so of the library. Calls follow the shape of the dose curve; as a rule, active = well fitted curve in the direction sought with a large enough effect; inconclusive = small, poorly fitted or top-dose-only effect, or another doubt; inactive = no such curve, though single readings can be large; an effect the other way counts as inactive or inconclusive. Potency is read from the fitted curve at half-maximal effect.

SMILES	KB-V1 MDR tox	KB-3-1 tox	HT1080-NT tox	ATXN2 expr inh	ATXN viability	HT1080 IDH1KD tx
Cc1cc(=O)[nH]c2ccc(Cc3ccccc3)cc12	9.2µM*	?	-25%	114%	i	-17%
Cc1ccc(CS/C(Nc2ccccc2C)=C(\C#N)C(=O)NCc2ccco2)c(C)c1	15µM*	?	-10%	?	i	-14%
Cc1cccc(NC(=O)CNC(=O)Cn2ncc(Cl)c(Cl)c2=O)c1C	?	?	26µM*	?	nt	7.3µM*
COc1ccc(N(CC(=O)N2CCc3ccccc32)S(=O)(=O)c2c(C)noc2C)cc1	10µM*	?	-4%	-20%	i	-20%
CN(C)CC1CCC/C(=C/c2ccc(Cl)cc2)C1=O (centres undefined)	?	?	-16%	?	12µM*	?
COc1cccc(-n2nnc3c(=O)n(CC(=O)N4CCC(C)CC4)cnc32)c1	i	i	2%	-12%	i	2%[9.24 µM]
O=C(NCC1CC1)c1csc(COCCO)n1	i	i	29%	11%	i	1%
CC(C)(C)OC(=O)NCCCCCNC(=O)c1nc[nH]c1C(=O)NCc1ccc(CNC(=O)OC(C)(C)C)cc1	?	?	-25%	20µM*	16µM*	?
O=C(Nc1cc(S(=O)(=O)N2CCOCC2)ccc1OCC(F)(F)F)C1CCCC1	i	i	12%	nt	i	-1%
CC(=O)OC(C(=O)Nc1nncs1)c1ccccc1 (centres undefined)	i	i	2%	7%	i	1%
CCOC(=O)/C(C#N)=C/c1cc2ccccc2nc1Cl	i	i	-8%	3%	i	?
O=C(NCC(=O)N1CCN(S(=O)(=O)c2ccccc2)CC1)c1ccc2ccccc2c1	12µM*	i	-5%	-35%	i	-1%
Cc1cccc(OCC(=O)NCC(=O)N/N=C/c2cc(Br)cc(Br)c2O)c1	i	?	?	14µM*	i	?
COc1cc(CN2C(=O)CC[C@@H]3CN(Cc4ccccn4)CC[C@@H]32)cc(OC)c1OC	nt	nt	nt	nt	i	nt
Cc1ccc(-c2csc(N(CCc3ccccc3)C(=O)COc3ccccc3)n2)cc1	i	i	-4%	-4%	i	2%
Cc1[nH]c2ccccc2c1/C=C/c1c(C)[nH]c2ccccc12	i	?	nt	nt	nt	nt
Nc1ccc2c(c1)C(=O)c1ccccc1-2	i	i	15%	30%	i	15%
CC(C)c1ccc(NC(=O)Nc2nc(C(N)COCc3ccccc3)cs2)cc1 (centres undefined)	?	?	21µM*	?	?	?
COc1cc2c(cc1OCc1ccccc1)/C(=C/C(=O)OCc1ccccc1)OC2	?	i	2%	nt	nt	-1%
COc1cccc(N(C(=O)c2ccco2)c2nc(-c3sc(NC(=O)c4ccco4)nc3C)cs2)c1	i	5.8µM*	-15%	-20%	?	-24%
